# Pol eta inh: qHTS for Inhibitors of Polymerase Eta. DNA polymerase eta (Homo sapiens), Q9Y253. recombinant Pol eta, fluorescent DNA replication assay. Potency, µM (highest dose often 114 µM), most hits filed as inhibitors. actives 1.2% (n = 390,000). AID 588591, 2011
#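 Pol eta at 10 nM preincubated with compounds 15 min at room temperature; reaction started with fluorescent substrate (50 nM final) and read kinetically at 0 and 10 min.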
# Pol beta inh: qHTS Assay for Inhibitors of DNA Polymerase Beta; Potency, µM (highest dose often 114 µM), most hits filed as inhibitors; Pol beta primer extension/strand displacement, fluorescence kinetic; P06746; actives 1.3% (n = 340,000)
#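 Pol beta (10 nM) was preincubated with compound for 15 min at room temperature. The reaction was then started with 50 nM substrate and read immediately and after a further 10 min at room temperature.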
# POLK inh: qHTS for Inhibitors of Polymerase Kappa | purified Pol kappa, fluorescent DNA synthesis assay, 10 min | Potency, µM (titrated, usually from 107 µM), actives largely listed as inhibitors | actives 0.53% (n = 400,000) | AID 588579, 2011
#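 Here, compound and 10 nM enzyme are combined for 15 min at room temperature; adding 50 nM substrate (final) starts DNA synthesis, tracked by fluorescence at 0 and 10 min against buffer-only wells.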
# PI5P4Ka inh: qHTS for Inhibitors of phosphatidylinositol 5-phosphate 4-kinase (PI5P4K) | max response, % | PI5P4Kalpha enzyme, ADP-Glo luminescence, 60 min; active compounds read low | AID 652105, 2013 | Phosphatidylinositol 5-phosphate 4-kinase type-2 alpha (Homo sapiens), P48426 | actives 1.2% (n = 330,000); active means max response of -50% or lower; inconclusive means between -30% and -50%; inactive means -30% or higher; further: value at the top dose of about 77 µM
#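 qHTS, 1536-well: enzyme/substrate mix, compound by pin tool, 5 microM ATP final; RT 60 min; ADP-Glo reagents 1 (45 min) then 2 (30 min); luminescence.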
# 12-LOX inh: Primary qHTS assay for inhibitors of human arachidonate 12S-lipoxygenase (ALOX12): Round 2. actives 1.1% (n = 580,000). purified 12hLO, xylenol orange hydroperoxide absorbance. Polyunsaturated fatty acid lipoxygenase ALOX12 (Homo sapiens), P18054. Potency, µM (doses to about 108 µM), usual class: inhibitors
# Target sequence (P18054 whole entry, looked up): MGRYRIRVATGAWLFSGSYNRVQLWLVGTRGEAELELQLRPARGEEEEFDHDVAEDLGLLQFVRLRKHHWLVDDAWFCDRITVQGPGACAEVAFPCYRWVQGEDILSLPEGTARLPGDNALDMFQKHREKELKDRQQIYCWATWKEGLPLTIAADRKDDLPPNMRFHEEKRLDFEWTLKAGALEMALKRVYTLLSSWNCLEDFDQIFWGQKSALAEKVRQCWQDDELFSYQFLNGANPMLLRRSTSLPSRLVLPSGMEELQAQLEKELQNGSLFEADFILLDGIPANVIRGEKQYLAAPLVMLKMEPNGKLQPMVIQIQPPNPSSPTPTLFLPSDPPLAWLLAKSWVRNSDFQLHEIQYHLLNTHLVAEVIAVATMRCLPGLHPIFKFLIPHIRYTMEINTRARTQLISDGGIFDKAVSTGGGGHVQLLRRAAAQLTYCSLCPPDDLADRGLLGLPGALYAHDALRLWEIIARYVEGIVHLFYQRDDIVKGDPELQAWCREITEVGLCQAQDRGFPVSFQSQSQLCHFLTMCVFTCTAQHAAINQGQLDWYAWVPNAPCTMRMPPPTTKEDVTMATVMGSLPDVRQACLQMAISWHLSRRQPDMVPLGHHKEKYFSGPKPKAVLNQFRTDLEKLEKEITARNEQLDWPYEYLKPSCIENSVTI
#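 Hydroperoxide product was detected by ferrous iron/xylenol orange as the 573 to 405 nm absorbance ratio. Arachidonic acid at 40 uM (final) was turned over for 30 min at room temperature by 150 nM human 12hLO, pH 7.0 Hepes buffer, after 15 min compound preincubation.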
# POLI inh: qHTS for Inhibitors of Polymerase Iota; actives 1% (n = 390,000); Pol iota fluorescent replication assay, 10 min; AID 588590, 2011; DNA polymerase iota (Homo sapiens), Q9UNA4; Potency, µM (doses to about 115 µM), hits mostly inhibitors
#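 Pol iota at 10 nM preincubated 15 min with compounds at room temperature; reaction started with fluorescent substrate, 50 nM final. Fluorescence read kinetically at 0 and 10 min; buffer-only wells as negative control.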
# A number is an active result; i = inactive; ? = inconclusive; nt = no result given; ! = not active in a repeat. The list is not random: actives were taken first. Their share in the collection is about 2.9%. Unless noted, the call rests on the fitted dose curve; in most records, active means well fitted inhibition curve with a large enough effect; inconclusive means small, poorly fitted or top-dose-only effect, or another doubt; inactive means no such curve, though single readings can be large or run the other way.
SMILES,Pol eta inh,Pol beta inh,POLK inh,PI5P4Ka inh,12-LOX inh,POLI inh
COc1cccc(C2CC(=O)Nc3nc(C)[nH]c(=O)c32)c1OC (centres undefined),nt,nt,nt,nt,i,nt
O=C(Nc1nnc(-c2ccco2)o1)c1ccc(Cl)cc1,i,i,i,i,25µM,i
CC1=C(C(=O)OCc2ccccc2)C(c2ccc([N+](=O)[O-])cc2)NC(=O)N1CCCCCC(=O)O (centres undefined),i,i,i,?,?,i
CC1=NN(c2nc(N)nc(/C(C#N)=C/c3ccc([N+](=O)[O-])o3)n2)C(C)(C)C1,18µM,nt,i,?,i,?
NS(=O)(=O)c1ccc(NC(=S)Nc2ccn(Cc3cccc4ccccc34)n2)cc1,i,i,i,i,22µM,i
CNc1ccc(Br)cc(C(=O)/C=C/c2cccc(Cl)c2Cl)c1=O,45µM,14µM,45µM,i,6.3µM,6.3µM
C(=N\N(Cc1ccccc1)c1ccccc1)/c1cccnc1,i,i,i,i,?,i
CCC(CC)C(=O)Nc1cccc(C(=O)NCc2ccco2)c1,?,3.2µM,?,nt,i,40µM
COc1cc(S(=O)(=O)N2CCCC2)c(OC)cc1Cl,nt,nt,nt,nt,i,nt
CN(Cc1ccccc1)S(=O)(=O)c1ccc(NC(=S)NC(=O)C(C)(C)C)cc1,i,i,i,i,35µM,i
COC(=O)c1ccc(CSc2ccc3nnc(-c4cccc(F)c4)n3n2)o1,i,i,i,?,28µM,i
O=C(O)CCS(=O)(=O)C1CCCC1,nt,nt,nt,nt,i,nt
[O][C@H]1[C@@H](O)[C@@H](CO)O[C@@H](O[C@@H]2[C@@H]3OC[C@H]2O[C@H](O[C@@H]2[C@@H](O)[C@H](C[C@@H]4[C@@H]5OC[C@H]4O[CH][C@@H]5O)O[C@H](CO)[C@@H]2OS(=O)(=O)O)[C@@H]3OS(=O)(=O)O)[C@@H]1O,nt,nt,31.6µM,nt,nt,nt
N#C/C(=C\c1ccc(O)c([N+](=O)[O-])c1)C(=O)NCc1ccccc1,i,i,i,-50,i,?
C/C(=N\Nc1cccc(C(F)(F)F)c1)c1ccc(O)cc1,i,i,i,i,35µM,i
COc1cc(NC(=O)CCc2c[nH]c3ccccc23)cc(OC)c1,nt,nt,nt,nt,i,nt
CC(=O)c1ccc(NC(=O)CSc2nnc(-c3ccco3)c(-c3ccco3)n2)cc1,22µM,20µM,14µM,-64,?,?
N#Cc1ccccc1OCC(=O)NC(=O)NCc1ccccc1,i,i,i,i,?,i
c1cnc(N2CCN(Cc3ccc4c(c3)OCO4)CC2)nc1,i,i,i,i,22µM!,i
Cc1ccc(C)c(OCCOc2ccc3ccc(=O)oc3c2)c1,nt,nt,nt,nt,i,nt
Cc1c(Cl)cccc1NC(=S)N1CCN(C(=O)c2ccco2)CC1,i,79µM,i,i,i,i
O=C(Nc1ccc(-c2cn3ccccc3n2)cc1)c1cccs1,?,10µM,?,i,i,?
NC(=S)N/N=C/c1ccccc1[N+](=O)[O-],i,i,i,i,35µM,i
COc1ccc(CC(=O)Nc2cccc3cccnc23)cc1,nt,nt,nt,nt,i,nt
N=C1C(c2nc3ccccc3s2)=C(O)CN1NC(=O)c1ccco1,i,25µM,i,i,i,?
S=C(NCCSCc1c(Cl)cccc1Cl)Nc1ccccc1,i,i,i,i,35.5µM,i
CC(C)CC1C(C#N)=C(N)SC(N)=C1C#N,i,?,i,nt,?,?
COc1ccc(C2CC(=O)N3CN(c4ccc(C)c(Cl)c4)CSC3=C2C#N)cc1 (centres undefined),i,?,i,-69,4µM,?
COc1c2c(c(CCC(=O)O)c3c1C=CC(C)(C)O3)OC(C)(C)C=C2,18µM,nt,i,i,i,?
O=C(CSc1nccn2nc(-c3ccccc3)cc12)N1CCN(c2ccccc2F)CC1,nt,nt,nt,nt,i,nt

# Screening results (PubChem)
